According to the supplement of paper PMC10681739:

Biological target: T1, ETS1 (UniProt P14921)
T1 sequence: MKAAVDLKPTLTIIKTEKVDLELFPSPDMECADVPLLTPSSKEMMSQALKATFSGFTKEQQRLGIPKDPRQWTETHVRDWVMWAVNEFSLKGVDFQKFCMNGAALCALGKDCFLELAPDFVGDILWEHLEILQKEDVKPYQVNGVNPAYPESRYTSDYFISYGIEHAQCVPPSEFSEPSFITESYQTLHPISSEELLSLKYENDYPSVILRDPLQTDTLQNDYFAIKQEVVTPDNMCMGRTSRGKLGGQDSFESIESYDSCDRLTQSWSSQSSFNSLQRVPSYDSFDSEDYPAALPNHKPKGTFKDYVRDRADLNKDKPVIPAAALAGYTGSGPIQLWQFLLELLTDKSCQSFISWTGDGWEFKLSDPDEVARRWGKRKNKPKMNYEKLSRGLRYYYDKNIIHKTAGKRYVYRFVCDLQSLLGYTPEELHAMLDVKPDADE
Test: ETS1 binding intensity (PBM fluorescence), ETS1 alone (arbitrary fluorescence units); higher = stronger binding
Details: ETS1 concentration 1 nM; RUNX1 concentration 0 nM

| Sequence | ETS1 binding intensity |
| --- | --- |
| GCCCCCATGCTTCCTGTTGTGGGAGATGAAGTGTGG | 1710 |
| GTTGCCCCACTTCCTGCCAGTGGTTTTTGGTTGGCC | 2660 |
| GACCCGGCCCGCCCCTTCCGGCCGCAGCGCGGGGCA | 704 |
| ACACAAACAGGAAGTGTTTGTGGTCCCTGCCTTTAG | 7210 |
| AAAGCAAACAGGAAGTGCTGTGGTAACAAGGCCCCA | 6830 |
| GCACTCATTTCCTGTCCCCTGTGGTTTAAAGGTTTT | 1990 |
| CATGGGACCCGGAAGTGTGTGGTAAAGCGCCGGGGC | 3590 |
| ACCTTCGCCGGATGCTGTGGCTGAAACCACAGCATT | 2480 |
| GAAGCCAGGAAATGGTGCGTGTGCGGGGCCGGGCGC | 982 |
| GAGGAGGAAAGCGGAAGCGCTGCCCGCAGTGGTAGG | 4260 |
| CCCCTATATCACAGGATGCCGCAAACTAGTAACAGG | 1610 |
| TAAAGAAACAGGATGACTGTGGTTTACTGCGAGCAT | 500 |
| GCGGCTGAGAACACAGGATGTGGCTTTTGGCAGATG | 6080 |
| ACTATTTTTAGACTTCCCCACCCCGCAGTTTCAAGG | 601 |
| TGTGTAACTTCCTGGCTTTGGTGGTTTCCCCCTCCT | 1150 |
| CTCCACCGGATGCAGCAATGAAGGCCGCAGGAATGG | 3160 |
| CTCACTTCCCCGGCAGCTCCCTCGCCCCGACCGCAG | 406 |
| CTTTGTTGAAAAGGATGTGGTCATCTGATCTTGCTG | 1070 |
| ACAGGAAATGACATCAGAATCTCCAAACCACAACCA | 1030 |
| GAGGAAGAGTCTTCCTGTAACCACTAGAGGGCGCTG | 592 |

| Sequence | ETS1 binding intensity |
| --- | --- |
| TGGTTTCTCACTGGCGGATGTGGGTGGGTCGCCTCC | 4130 |
| CCCAATTTCCTTTGCTCTGCTGTCTGCCAACCGCAA | 418 |
| TGCTCAGAAGGGCATCCGGTTGCGGAGAAGGTACAC | 2130 |
| TAACTACTTCCTTTTACTATCTACCACAATTTAATT | 516 |
| GAGTCGCTTCCGCTCCCGCCCCGCTCTGTGGCGTAG | 1180 |
| GCAGCTGCAAACAGGAAACCACAGCAGCGTAGCGGA | 2910 |
| CTCACTCATCTGACTTCCTGCGGTTTACGACAACAG | 1200 |
| CTTGTGAAATGTATCCTGTGGTTGCCGGCTGAAGTG | 499 |
| TAAAACACCAGGAAACTCTGTGGTGAGTGGGAGGTG | 787 |
| GGCTGGCCTAGGAACTTCCGCCACAAGTCCCGCCCC | 1860 |
| GCGCACTTCCGGGCTGGTGAACGCGGTGACGTCACC | 1250 |
| CACCTGGCCCGGACGGCTGCGGTCTGGAGGGCTGTC | 386 |
| CCGCCGCGACACTTCCGGCGGCCACCACAGGGTATT | 2700 |
| GTACTGAGTCACAGGAAACCACAAGGGAAGGGTCCC | 2510 |
| GTTGAGTAGTGACAGGAAGTGACCGCAAGGGGGCGC | 10700 |
| AGCTTGCTTCCTGTCCCCAAAACCCACAGCACACGG | 688 |
| GTTGGGGTGCGTGTAGGATGTGGTCTGGGATGATTA | 599 |
| GACAAAACACAGAAAGGAAGTGGTCAACTATTGCAC | 2510 |
| CCACTGCCGGAAGGGGAACTGTGGGGGTGCGCGAGT | 1110 |
